According to the supplement of paper PMC13380429:
Values without a mark were called inactive.

Tested on: Vero E6 infected with SARS-CoV-2
Assay: inhibition of SARS-CoV-2 cytopathic effect; higher = more antiviral protection, active = above 15
Conditions: 48 h

| SMILES | inhibition of SARS-CoV-2 cytopathic effect (1 nM) | inhibition of SARS-CoV-2 cytopathic effect (8.33 nM) | inhibition of SARS-CoV-2 cytopathic effect (100 nM) | inhibition of SARS-CoV-2 cytopathic effect (833.33 nM) | inhibition of SARS-CoV-2 cytopathic effect (10000 nM) |
| --- | --- | --- | --- | --- | --- |
| NCCCCCC(=O)O [aminocaproic-acid] | -7.62% | -2.22% | 1.68% | 1.01% | -2.29% |
| C[C@]12CC[C@H]3[C@@H](CC[C@@]45O[C@@H]4C(O)=C(C#N)C[C@]35C)[C@@H]1CC[C@@H]2O [trilostane] | 1.21% | -0.28% | -1.2% | 0.24% | 2.15% |
| Cc1nnc(C[C@@H]2C=C(c3ccc(Cl)cc3)c3ccccc3-n3c(C)nnc32)o1 | 1.71% | 0.46% | 2.65% | -4.91% | -11.7% |
| C[C@@H]1CN(CCCn2c3ccccc3c3ccccc32)C[C@H](C)N1 [rimcazole] | -0.92% | -0.33% | 0.18% | -2.52% | 31.1% (active) |
| O=c1[nH]c(=O)n([C@H]2C[C@H](O)[C@@H](CO)O2)cc1I [idoxuridine] | 1.04% | -1.19% | 2.65% | -0.31% | -2.33% |
| NC(=O)c1[nH]cnc1O | 0.65% | 1.77% | 0.2% | -1.72% | 3.24% |
| COC(=O)[C@@H](N)CCCNC(=N)N[N+](=O)[O-] | 0.94% | -2.09% | -1.83% | -3.06% | -0.4% |
| C=CC(=O)Nc1cccc(Nc2nc(Nc3ccc(Oc4ccnc(C(=O)NC)c4)cc3)ncc2F)c1 | -1.65% | 1.5% | 0.39% | -1.84% | 9.86% |
| O=C(O)/C=C/c1ccc(Cn2ccnc2)cc1 [ozagrel] | 0.02% | 3.28% | 0.19% | 0.75% | -0.91% |
| Cc1cc(=O)n(-c2ccccc2)[nH]1 [N-demethylantipyrine] | 6.19% | -3.23% | -4.99% | -2.77% | -2.87% |
| O=C1c2ccccc2C(Cc2ccnc(F)c2)(Cc2ccnc(F)c2)c2ccccc21 | 0.2% | 0.21% | 5.3% | 2.26% | -2.51% |
| NNc1nncc2ccccc12 [hydralazine] | 0.09% | 0.28% | -1.28% | -0.12% | 0.87% |
| C[C@H]1[C@@H](O)O[C@@H]2O[C@@]3(C)CC[C@H]4[C@H](C)CC[C@@H]1[C@@]24OO3 | 0.99% | 1.14% | 1.39% | 1.43% | 0.11% |
| OC[C@H]1O[C@@H](OCCc2ccc(O)cc2)[C@H](O)[C@@H](O)[C@@H]1O [salidroside] | -0.77% | 0.23% | -0.6% | 0.45% | -0.54% |
| CC(C)=CCC[C@](C)(O[C@@H]1O[C@H](CO)[C@@H](O)[C@H](O)[C@H]1O)[C@H]1CC[C@]2(C)[C@@H]1[C@H](O)C[C@@H]1[C@@]3(C)CC[C@H](O)C(C)(C)[C@@H]3CC[C@]12C [ginsenoside-C-K] | 3.53% | 3.09% | 3.64% | -0.21% | 2.52% |
| O=C(/C=C/c1ccc2c(c1)OCO2)N1CCCCC1 [ilepcimide] | 0.84% | 0.26% | 1.04% | -1.12% | 0.82% |
| COc1cc(CNC(=O)CCCC/C=C/C(C)C)ccc1O [capsaicin] | 0.65% | 0.89% | 1.27% | -1.15% | 2.73% |
| O=C(Nc1ccc(Cl)cc1)Nc1cccc(-c2cccc(N3CCCC3)n2)c1 | 1% | 1.53% | -2.03% | -4.04% | -6.24% |
| CNc1cc2[nH]c(=O)n(-c3ccc(NC(=O)NS(=O)(=O)c4ccc(Cl)s4)cc3)c(=O)c2cc1F [elinogrel] | 3.26% | 1.24% | -3.68% | 3.74% | -1.62% |
| O=C(O)c1cn(C2CC2)c2cc(N3CCNCC3)c(F)cc2c1=O [ciprofloxacin] | -2.01% | -1.59% | 0.61% | -0.98% | -2.99% |
| Oc1cccc(-c2nc(N3CCOCC3)c3oc4ncccc4c3n2)c1 | -0.17% | 0.46% | -0.59% | -6.22% | -7.96% |

| SMILES | inhibition of SARS-CoV-2 cytopathic effect (1 nM) | inhibition of SARS-CoV-2 cytopathic effect (8.33 nM) | inhibition of SARS-CoV-2 cytopathic effect (100 nM) | inhibition of SARS-CoV-2 cytopathic effect (833.33 nM) | inhibition of SARS-CoV-2 cytopathic effect (10000 nM) |
| --- | --- | --- | --- | --- | --- |
| CCOCC(O)COc1ccc(NC(=O)CC[S+](C)C)cc1 (stereo not given) [suplatast] | 2.01% | -0.4% | -0.49% | 0.97% | 0.31% |
| O=c1[nH]ccc2cc(OC3CCNCC3)ccc12 | 1.91% | 0.89% | -0.08% | -3.34% | -7.36% |
| CCCOc1ccc(C(=O)OCCN(CC)CC)cc1N [proxymetacaine] | 1.69% | 1.71% | 2.25% | 0.25% | 2% |
| CCN(C(=O)c1c(O)c2c(Cl)cccc2n(C)c1=O)c1ccccc1 [laquinimod] | 1.55% | -0.45% | 0.71% | -5.3% | -6.25% |
| Nc1ncnc2c1ncn2CCOCP(=O)(O)O [adefovir] | 6.28% | 4.07% | 2.27% | 0.75% | 2.85% |
| COc1ccc(Cl)cc1C(=O)NCCc1ccc(C(=O)O)cc1 [meglitinide] | 2.2% | 0.5% | 1.3% | 0.11% | 1.33% |
| Cc1cc(C)nc(NS(=O)(=O)c2ccc(N)cc2)n1 [sulfamethazine] | -2.32% | 0.49% | 0.37% | 0.92% | -1.06% |
| O=C1C(O)=C(O)C(=O)C(O)=C1O [tetroquinone] | -0.23% | 0.57% | 1.71% | -0.73% | -0.73% |
| C[C@]12CC/C(=N\OCCN)C[C@@H]1C(=O)C[C@@H]1[C@@H]2CC[C@]2(C)C(=O)CC[C@@H]12 [istaroxime] | 2.17% | -1.67% | 1.45% | 3.86% | 6.93% |
| CCN(CC)CCOCCOC(=O)C1(c2ccccc2)CCCC1 [carbetapentane] | -0.34% | 0.73% | 1.1% | 1.39% | 0.95% |
| O=C(OCC(O)CO)c1ccccc1Nc1ccnc2c(C(F)(F)F)cccc12 (stereo not given) [floctafenine] | 0.71% | 6.76% | 1.82% | 3.08% | 3.04% |
| Cc1cccc(-c2[nH]c(CNc3ccccc3F)nc2-c2ccc3ncnn3c2)n1 | 0.31% | 3.47% | 1.38% | 1.08% | 2.46% |
| COc1cc(N2CCC(N3CCN(C)CC3)CC2)ccc1Nc1ncc(Cl)c(Nc2ccccc2S(=O)(=O)C(C)C)n1 | -0.23% | -4.02% | -0.56% | -0.6% | -15.5% |
| COc1cc2c(NC3CCN(C(C)C)CC3)nc(N3CCC(F)(F)CC3)nc2cc1OCCCN1CCCC1 | -0.61% | 0.14% | 3.08% | 0.9% | 68.5% (active) |
| CC(C)N(CCNC(=O)CN1CCCC1=O)C(C)C [pramiracetam] | -3.32% | -1.27% | 0.57% | 3.04% | 0.12% |
| CC(C)NC(=O)N1CC[C@H](NC2=Nc3cc(F)ccc3N(CC(F)F)c3ccc(Cl)cc32)C1 | 2.37% | 0.15% | 3.33% | 8.12% | -0.57% |
| O[C@@H](Cc1ccncc1)C(Cl)(Cl)Cl | 0.9% | 1.38% | 3.16% | 0.72% | 0.84% |
| Sc1ncnc2nc[nH]c12 [mercaptopurine] | -0.65% | 1.59% | 2.14% | 1.92% | 0.56% |
| CN1C2CCCC1CC(NC(=O)c1nn(C)c3ccccc13)C2 (stereo not given) [granisetron] | 3.53% | 4.21% | -1.14% | -2.63% | -4.21% |
| CCOC(=O)c1c(C)[nH]c2ccc3c(c12)CN1CCc2cc(OC)ccc2C1O3 (stereo not given) | 3.34% | 2.9% | 2.29% | 3.53% | 24.1% (active) |
